Screening data as filed in PubChem BioAssay.
RORg inh: blocks mouse ROR gamma transcriptional activity | Drosophila S2 Gal4-RORgamma UAS-luciferase reporter, 20 h | 5.4% of 310,000 active | P51450 | Potency, µM (highest dose often 53.6 µM), usual class: inhibitors; further: nearly all actives have a fitted effect of over 60% in size
Target sequence (P51450 whole entry, looked up, the tested form may be a part): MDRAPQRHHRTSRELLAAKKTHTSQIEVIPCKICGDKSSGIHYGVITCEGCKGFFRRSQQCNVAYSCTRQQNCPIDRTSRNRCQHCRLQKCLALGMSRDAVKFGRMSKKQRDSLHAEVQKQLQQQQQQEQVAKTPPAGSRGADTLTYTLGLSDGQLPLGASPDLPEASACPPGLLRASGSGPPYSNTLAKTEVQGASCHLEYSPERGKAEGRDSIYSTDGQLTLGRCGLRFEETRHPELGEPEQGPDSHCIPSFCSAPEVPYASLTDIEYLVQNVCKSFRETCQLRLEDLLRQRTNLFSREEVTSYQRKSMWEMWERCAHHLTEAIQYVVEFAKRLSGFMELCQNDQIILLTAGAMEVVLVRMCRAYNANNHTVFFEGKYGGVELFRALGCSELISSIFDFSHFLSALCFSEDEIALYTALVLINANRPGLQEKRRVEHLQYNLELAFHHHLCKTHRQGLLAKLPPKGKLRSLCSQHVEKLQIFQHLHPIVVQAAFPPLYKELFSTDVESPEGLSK
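Drosophila S2 cells stably expressing Gal4-DBD/mouse RORγ fusion under metallothionein promoter plus UAS-luciferase; compound 1 h, then 700 uM CuSO4 induction for 20 h at ambient temperature; inhibition read as reduced luminescence.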
ATXN2 expr inh: ATXN2 expression inhibition. HEK-293 ATXN2-luciferase reporter, luminescence, 24 h. Potency, µM (highest dose often 57 µM), actives largely listed as inhibitors. 0.72% of 360,000 active; further: nearly all actives have a fitted effect of over 55% in size
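ATXN2-luciferase reporter cells (luciferase flanked by upstream and downstream ATXN2 gene portions) were treated 24 h at 37 °C with compounds at up to 57 uM. SteadyGlo luminescence gave expression; GF-AFC fluorescence gave viability.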
Gal4-VP16 FLuc: counter-screen for ROR gamma inhibitors: Gal4-VP16 reporter. Drosophila S2 Gal4-VP16 UAS-luciferase, luminescence, 20 h. Potency, µM (top dose mostly 53.6 µM), actives largely listed as inhibitors. 3.5% of 310,000 active. AID 2546;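 further: Gal4-VP16 expression switched on by copper sulfate through the metallothionein promoter; nearly all actives have a fitted effect of over 50% in size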
TGFb inhibitor: TGF-b pathway inhibition | Potency, µM (highest dose often 46.1 µM), most hits filed as inhibitors | 1.2% of 410,000 active | HepG2 CAGA-GFP TGF-b/SMAD3 reporter, GFP fluorescence, 18 h; TGF-beta stimulated, 500 pg/mL final | AID 588855; further: nearly all actives have a fitted effect of over 65% in size
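Inhibition of TGF-beta-driven CAGA-GFP reporter expression in HEPG2 cells is measured by cellular GFP fluorescence after 18 h stimulation with 500 pg/mL recombinant TGF-beta in 1% FBS medium at 37 degrees C.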
ATXN viability: reduces viability in counter-screen for ATXN expression inhibitors. S2 cells (HEK-293 line with an ATXN2-luciferase reporter) viability, CellTiter-Fluor protease fluorescence, 24 h. Potency, µM (highest dose often 56.7 µM), actives largely listed as cytotoxic. 0.49% of 400,000 active. AID 651635; further: nearly all actives have a fitted effect of over 40% in size
HepG2 viability: kills HepG2 cells in TGF-b inhibitor counter-screen; Potency, µM (series often up to 46.1 µM), most hits filed as cytotoxic; 0.76% of 410,000 active; HepG2 CAGA-GFP viability, ATP luminescence, 18 h
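HepG2 CAGA-GFP cells (1000/well, DMEM with 1% FBS) received compound, then TGF-beta at 500 pg/mL final, and were incubated 18 hours at 37 degrees C. Viability was read by CellTiter-Glo luminescence. Media-only wells were set as complete cell-killing and DMSO as no toxicity.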
A number is an active result; 0 = inactive; ? = inconclusive; - = not tested or not shown; [ ] = remark or other dose. Most compounds without a hit are left out; they make up all but 6.1% or so of the library. The call rests on the fitted dose curve; in most records, active means well fitted curve in the direction sought with a large enough effect; inconclusive means small, poorly fitted or top-dose-only effect, or another doubt; inactive means no such curve, though single readings can be large; an effect the other way counts as inactive or inconclusive.

SMILES | RORg inh | ATXN2 expr inh | Gal4-VP16 FLuc | TGFb inhibitor | ATXN viability | HepG2 viability
CCCC(=O)O[C@]1(C(=O)COC(C)=O)CC[C@H]2C3C[C@H](F)C4=CC(=O)C=CC4(C)[C@@]3(F)[C@@H](O)CC21C (stereo not given in full) | 0 | - | 0 | - | - | -
Cc1cc(NC(=O)c2c(Cl)c(C)nn2C)no1 | 0 | 0 | 0 | 0 | 0 | 0
O=C(/C=C/c1cccc(O)c1)c1ccc(N2CCOCC2)cc1 | 3.5µM | - | ? | ? | ? | 0
Nc1cccc2c(=O)[nH]ccc12 | 0 | - | 0 | - | - | -
COC(=O)CSCc1nc(-c2ccc(C(=O)OC)cc2)oc1C | - | 4.5µM | - | 0 | 0 | 0
CCCCn1nnc(NC(=O)COc2ccc(Cl)c(C)c2)n1 | 0 | 0 | 0 | 0 | 0 | 0
CC(=O)c1cccc(NS(=O)(=O)c2ccc3[nH]c4c(c3c2)CCCCCC4)c1 | - | 0 | - | ? | ? | 0
Cc1ccc(CCNC(=O)C(NS(=O)(=O)c2ccc3c(c2)oc(=O)n3C)C(C)C)cc1 (stereo not given) | - | 0 | - | 0 | 0 | 0
CC(=O)n1cc(N(C(=O)CCl)c2ccc([N+](=O)[O-])cc2)c2ccccc21 | ? | ? | ? | ? | 28µM | 10µM
Cc1cc(C)c(S(N)(=O)=O)c(C)c1-n1cnnn1 | 8.91µM | 0 | 0 | 0 | 0 | 0
CNC(=O)c1c(I)c(NC(C)=O)c(I)c(C(=O)O)c1I | - | 0 | - | - | 0 | -
CC(=O)NNc1ncnc2c1cnn2-c1ccccc1 | 0 | 0 | 0 | 0 | 0 | 0
COC(=O)c1ccc(NC(=O)C(=O)NCCc2sc(-c3cccc(F)c3)nc2C)cc1 | - | 0 | - | 0 | 0 | 0
COc1ccc(Cl)cc1NC(=O)Cn1ccn(Cc2ccc(C)cc2)c(=O)c1=O | - | - | - | ? | - | 0
CCN1CCCC1CNC(=O)c1ccc2c(c1)NC(=O)/C(=C\c1ccc(C)cc1)S2 (stereo not given) | ? | - | 0 | ? | - | 16µM
CCCN(CCC)CC(O)Cn1cc(/C=C/C(=O)c2ccccc2)c2ccccc21 (stereo not given) | ? | 0 | 0 | ? | ? | 13µM
O=C(NCCCCCCCN1CCCCCCC1)C(C1CCCCC1)C1CCCCC1 | - | ? | - | 17.8µM | - | 0
C[C@@H](NC(=O)c1nc[nH]c1C(=O)NCC(=O)OCc1ccccc1)c1ccccc1 | 8.91µM | 0 | ? | 0 | 0 | 0
Cc1ccc2[nH]c(C(=O)NN=C3CCCCC3)c(-c3ccccc3)c2c1 | 5µM | ? | 10µM | ? | 0 | 0
Nc1ccccc1C(=O)NNc1ncc(C(F)(F)F)cc1Cl | 0.79µM | 0 | 1µM | 0 | 0 | 0
CN1CCN(C(=O)c2cnn(-c3cccc(Cl)c3)c2C2CCN(C(=O)OC(C)(C)C)CC2)CC1 | - | - | - | ? | - | 0
S=c1[nH]nc(CSCc2ccccc2Cl)n1-c1ccccc1 | 1µM | - | 6.3µM | 0 | - | 0
CCOC(=O)c1c(NC(C)=O)c2c3c(sc2n1Cc1nc(-c2ccccc2C)oc1C)CCCC3 | - | 0 | - | 0 | 0 | 0
O=C(O)Cc1cccc(-c2cc(CCCCCCc3ccc(O[C@H]4O[C@H](CO)[C@@H](O)[C@H](O)[C@@H]4O)c(-c4cccc(CC(=O)O)c4)c3)ccc2O[C@H]2O[C@H](CO)[C@@H](O)[C@H](O)[C@@H]2O)c1 | - | 0[0.709 µM] | - | - | 0[0.575 µM] | -
COc1ccc(N=CC2=C(O)c3ccccc3C2=O)cc1 | 3.2µM | 0 | ? | 0 | 0 | 0
SMILES | RORg inh | ATXN2 expr inh | Gal4-VP16 FLuc | TGFb inhibitor | ATXN viability | HepG2 viability
COc1nccnc1NS(=O)(=O)c1ccc(N=Cc2c(C)[nH]n(-c3ccc(Cl)cc3)c2=O)cc1 | 0[10 µM] | - | 0 | - | - | -
CC(=O)Nc1ccccc1-c1nc(CNC(=O)c2cccc(-n3cccn3)c2)c(C)o1 | - | - | - | - | 0 | -
COc1cc2c(cc1OC)CN(C(=S)NC(=O)c1ccccc1)CC2 | 5.62µM | 0 | 3.16µM | 0 | 0 | 0
Nc1[nH]n2c(=O)cc(-c3ccccc3)nc2c1N=Nc1ccccc1 | 0 | ? | 0 | 0 | 31.6µM | 0
CCC(=O)c1ccc(OCc2ccc(C(=O)c3ccccc3)cc2)cc1 | ? | - | 7.1µM | 0 | 0 | 0
Cc1ccc(C(=O)Nc2nccs2)cc1S(=O)(=O)N1CCCCC1 | 14.1µM | 0 | ? | 0 | 0 | 0
COc1cc(=O)n2c(c1C(=O)NCc1ccco1)CCN(Cc1cc3ccccc3[nH]1)CC2 | - | - | - | - | 0 | -
CCN(CC)c1ccc(/C=N\NC(N)=O)cc1 | ? | 0 | 0 | ? | 0 | 0
CCc1nnc2c(NCc3cccc(OC)c3)nc3ccccc3n12 | - | 0 | - | 0 | 0 | 0
COc1ccc(C2CC(c3ccccc3)Oc3ccc(OC)cc32)cc1 (stereo not given) | 0 | - | 0 | 0 | - | 0
O=C1Nc2cc(C(=O)NCCN3CCCCCC3)ccc2S/C1=C/c1ccccc1F | - | - | - | 10µM | ? | 8.9µM
CC(NC(=O)/C(C#N)=C/c1ccc(Cl)c([N+](=O)[O-])c1)c1ccccc1 (stereo not given) | ? | - | ? | ? | 22µM | 0
O=C(COc1cccc(Cl)c1)N1CCC(c2nc3ccccc3o2)CC1 | - | - | - | 0 | - | 0
COc1ccccc1N1CCN(Cc2cc(COC(C)C)c3cccnc3c2O)CC1 | - | - | - | 2.2µM | - | 2.8µM
Cc1ccc(C(=O)Oc2ccccc2N2C(=O)C3CCC(C)CC3C2=O)cc1 (stereo not given) | 0 | - | 0 | 0 | - | 0
Cc1c(Cl)cccc1N=Cc1ccc([N+](=O)[O-])s1 | ? | ? | 20µM | ? | ? | 0
O=C(OCC(=O)N1CCCC1=O)c1nc(Cl)c(Cl)c(Cl)c1Cl | ? | ? | ? | 0 | 31.6µM | 0
CSCCC(=O)Nc1nc(-c2ccccn2)cs1 | 13µM | 0 | 0 | ? | 0 | 0
Cc1ccc(C(=O)Nc2nnc(S(=O)(=O)N(C)Cc3ccc(Cl)cc3)s2)cc1 | - | - | - | 0 | - | 0
Cc1cc(C)c(NC(=O)Cn2c(=O)n(Cc3ccc(C(=O)NCc4ccco4)cc3)c(=O)c3sccc32)c(C)c1 | - | - | - | 10µM | - | 0
CCOc1cc(C=O)ccc1OCCCN1C(=O)NC(C)(C)C1=O | 0 | 0 | 0 | 0 | 0 | 0
Cc1ccc(Nc2nc(-c3ccc(O)c(O)c3)cs2)nc1 | 12.6µM | 0 | 6.31µM | ? | 0 | 0
COc1ccc(NC(=S)N/N=C/c2ccc(F)c(F)c2)cc1 | 3.2µM | 0 | 5µM | 0 | ? | 0
CCOC(=O)c1sc(N(Cc2ccccc2)C(=O)COC(=O)c2ccc(O)cc2)nc1C | ? | ? | ? | 13µM | 0 | 0
COc1cc(Cl)c(C)cc1NC(=O)CCn1c(=O)c2cccn2c2cccnc21 | - | - | - | ? | - | 0
COc1cc(NC(=O)COc2ccc(-n3ccnc3)cc2)cc(OC)c1 | 0 | - | 0 | 0 | 0 | 0
Cc1ccc(-n2cc(CN(C)Cc3ncc[nH]3)c(-c3cccc(C)c3)n2)cc1 | 0 | ? | 6.3µM | ? | ? | 0
COc1ccccc1NC(=O)CCCn1c(=S)[nH]c2ccccc2c1=O | 10µM | - | ? | 0 | 0 | 0
CCC1CN(Cc2ccc(COC)o2)Cc2cc(OC)ccc2O1 (stereo not given) | - | - | - | - | 0 | -
